# Laboratory results published in PubChem BioAssay (NCI).
# Compounds without any hit were thinned out: in the full panel of roughly 83,000, 20% have a hit.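 Step 1: grow cells in 96-well plates. Step 2: add test compound at a single concentration. Step 3: incubate 48 h. Step 4: record percent growth.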 Activity calls are given as the source filed them. How the source made its calls: active means growth percent below 10; inactive means the rest.
# Assays:
# Test in all cases: NCI-60 one-dose screen, 48 h (100 = growth as untreated, 0 = no growth, -100 = all killed)
# Conditions in all cases: 10 µM
# SK-MEL-2 melanoma = system: SK-MEL-2 melanoma
# SN12C renal = system: SN12C renal
# UO-31 renal = system: UO-31 renal
# TK-10 renal = system: TK-10 renal
# ACHN renal = system: ACHN renal
# CAKI-1 renal = system: CAKI-1 renal
# A498 renal = system: A498 renal
# CCRF-CEM leukemia = system: CCRF-CEM leukemia
# MOLT-4 leukemia = system: MOLT-4 leukemia
# SR leukemia = system: SR leukemia
# RPMI-8226 leukemia = system: RPMI-8226 leukemia
# OVCAR-8 ovarian = system: OVCAR-8 ovarian
# OVCAR-5 ovarian = system: OVCAR-5 ovarian
# OVCAR-4 ovarian = system: OVCAR-4 ovarian
# SK-OV-3 ovarian = system: SK-OV-3 ovarian
# IGROV1 ovarian = system: IGROV1 ovarian
# OVCAR-3 ovarian = system: OVCAR-3 ovarian
# NCI/ADR-RES ovarian = system: NCI/ADR-RES ovarian
# HS 578T breast = system: HS 578T breast
Compound,growth (SK-MEL-2 melanoma),growth (SN12C renal),growth (UO-31 renal),growth (TK-10 renal),growth (ACHN renal),growth (CAKI-1 renal),growth (A498 renal),growth (CCRF-CEM leukemia),growth (MOLT-4 leukemia),growth (SR leukemia),growth (RPMI-8226 leukemia),growth (OVCAR-8 ovarian),growth (OVCAR-5 ovarian),growth (OVCAR-4 ovarian),growth (SK-OV-3 ovarian),growth (IGROV1 ovarian),growth (OVCAR-3 ovarian),growth (NCI/ADR-RES ovarian),growth (HS 578T breast)
CCOC(=O)c1cc2c(n1Cc1cc(OC)cc(OC)c1)-c1oncc1CC2,26.7% (inactive),40.9% (inactive),19.4% (inactive),53.2% (inactive),47.1% (inactive),29.2% (inactive),24.9% (inactive),13.2% (inactive),23.6% (inactive),18% (inactive),39.5% (inactive),26.8% (inactive),49% (inactive),48.9% (inactive),5.06% (active),14.3% (inactive),-51.2% (active),0.862% (active),
O=c1oc2cc(OS(=O)(=O)C3CC3)ccc2c2c1CCCCCC2,103% (inactive),82.8% (inactive),83.4% (inactive),121% (inactive),82.1% (inactive),79.4% (inactive),63.8% (inactive),64.4% (inactive),65.6% (inactive),52.7% (inactive),49.3% (inactive),82.6% (inactive),100% (inactive),65.3% (inactive),89.1% (inactive),103% (inactive),68.7% (inactive),68.4% (inactive),106% (inactive)
COc1ccc(-c2cc(/C=C/C(=O)c3ccc(N)cc3)[nH]n2)cc1OC,80.8% (inactive),35.1% (inactive),27.3% (inactive),39.3% (inactive),50.5% (inactive),31% (inactive),52.8% (inactive),7.41% (active),7.23% (active),10.3% (inactive),-12.6% (active),15.2% (inactive),45% (inactive),24.4% (inactive),,29.1% (inactive),5.89% (active),78.6% (inactive),1.16% (active)
CCCCC(=O)N(c1ccc(Nc2c3ccccc3nc3cc([N+](=O)[O-])ccc23)cc1)S(C)(=O)=O,109% (inactive),69.3% (inactive),36.7% (inactive),95.8% (inactive),43.1% (inactive),59.9% (inactive),78.8% (inactive),33.2% (inactive),22.8% (inactive),5.36% (active),35% (inactive),71.7% (inactive),96.9% (inactive),81% (inactive),,48.7% (inactive),88.3% (inactive),101% (inactive),88.3% (inactive)
COc1cccc2c1O/C(=C\c1ncc([N+](=O)[O-])n1C)C2=O,-51.5% (active),-54.2% (active),-34.7% (active),-33.7% (active),7.42% (active),-26.5% (active),-33.4% (active),8.19% (active),-1.08% (active),6.35% (active),-8.69% (active),-23.3% (active),-9.04% (active),7.16% (active),,-17.7% (active),-3.72% (active),-3.54% (active),-24.3% (active)
CCc1ccc(-c2nnc(COc3ccc(-c4nc5ccc(C)cc5[nH]4)cc3OC)o2)cc1,104% (inactive),10.7% (inactive),38.2% (inactive),55.1% (inactive),-8.12% (active),30.3% (inactive),84.1% (inactive),6.98% (active),38.6% (inactive),-31.5% (active),-6.63% (active),39.9% (inactive),92.4% (inactive),-59.8% (active),,64.4% (inactive),,42.1% (inactive),28.2% (inactive)
O=C(O)CN1C(=O)C=CC1=O,98.2% (inactive),106% (inactive),91.6% (inactive),96.7% (inactive),104% (inactive),102% (inactive),91.6% (inactive),107% (inactive),85.2% (inactive),109% (inactive),106% (inactive),,101% (inactive),115% (inactive),105% (inactive),100% (inactive),104% (inactive),111% (inactive),107% (inactive)
C=C[C@]1(C)C=C2C(=O)[C@@]3(O)OC(=O)[C@@]4(CCCC(C)(C)[C@H]34)[C@@]2(O)CC1,-66.5% (active),-66.5% (active),-99.4% (active),-95.5% (active),-100% (active),-90.6% (active),-94.6% (active),-31.5% (active),-13.6% (active),-11% (active),-25.4% (active),,-71.7% (active),-74.4% (active),38.4% (inactive),-92.8% (active),-90.4% (active),-6.84% (active),0.722% (active)
COc1ccc(-c2cc(/C=C3\C(=O)Nc4cc(Cl)ccc43)[nH]n2)cc1OC,58.7% (inactive),70.5% (inactive),74.6% (inactive),92.7% (inactive),84.3% (inactive),63.9% (inactive),65.3% (inactive),54.2% (inactive),75% (inactive),21.9% (inactive),79.8% (inactive),,95.7% (inactive),85.6% (inactive),78.2% (inactive),50.7% (inactive),,62.5% (inactive),60.5% (inactive)
COc1cc(C)c2sc3ccccc3c(=O)c2c1NCCN(C)C,121% (inactive),54.2% (inactive),32% (inactive),61.9% (inactive),38.4% (inactive),39.7% (inactive),55% (inactive),22.6% (inactive),1.59% (active),3.64% (active),33.3% (inactive),40.5% (inactive),87% (inactive),72.8% (inactive),65.7% (inactive),29.3% (inactive),,61.9% (inactive),
COc1cc(-c2c(C#N)c(N)n3c(nc4ccccc43)c2C#N)cc(Br)c1OC,76.7% (inactive),40.1% (inactive),17.5% (inactive),11.1% (inactive),50.1% (inactive),69.1% (inactive),67.1% (inactive),19.6% (inactive),43.3% (inactive),-1.43% (active),35.8% (inactive),36.4% (inactive),68.9% (inactive),-2.8% (active),,83.5% (inactive),-36.6% (active),78.1% (inactive),19.7% (inactive)
CC1=CSC2=NC(c3ccc(Cl)c(Cl)c3)=CC(c3ccc(Cl)cc3)N12 (stereo unspecified),-14.1% (active),13.7% (inactive),7.9% (active),18.6% (inactive),13.5% (inactive),5.28% (active),-12% (active),31.9% (inactive),35.2% (inactive),0.606% (active),82.3% (inactive),,91.8% (inactive),62.5% (inactive),-19.9% (active),-52% (active),18% (inactive),92.9% (inactive),-1.12% (active)
N=C(N)c1ccc(-c2ccc(-c3ccccc3)s2)s1,-77.7% (active),-74.9% (active),-74.1% (active),-61.7% (active),-82.6% (active),-59.4% (active),32.1% (inactive),-49.4% (active),-55.9% (active),-40% (active),-44.3% (active),,-23.7% (active),-70.2% (active),-50.1% (active),-31.1% (active),-41.3% (active),-35.2% (active),-21% (active)
COc1cc(Cl)cc(-c2nn(-c3cccc(NC(=O)Nc4cccc(C(F)(F)F)c4)c3)cc2-c2ccncc2)c1,-36.7% (active),13.9% (inactive),-4.59% (active),23.4% (inactive),5.44% (active),16.1% (inactive),-6.74% (active),3.34% (active),-9.16% (active),,-14.2% (active),-12.3% (active),34.1% (inactive),3.28% (active),14.2% (inactive),28.8% (inactive),-0.412% (active),3.58% (active),23.1% (inactive)
CC(C)C[C@H](NC(=O)Cn1ccc(Nc2ccccc2)cc1=O)B(O)O,-2.39% (active),47.9% (inactive),53.9% (inactive),13.5% (inactive),10.1% (inactive),45.3% (inactive),-1.76% (active),3.67% (active),1.94% (active),,1.74% (active),54.4% (inactive),33.9% (inactive),47.5% (inactive),51.7% (inactive),53.4% (inactive),-45.4% (active),111% (inactive),28.9% (inactive)
C#CCn1c(-c2cccc(OCCCCl)c2)nc2c1c(=O)n(C)c(=O)n2C,81% (inactive),84.5% (inactive),50.5% (inactive),101% (inactive),76.6% (inactive),69.2% (inactive),83.6% (inactive),13% (inactive),2.33% (active),43.6% (inactive),10.5% (inactive),54.8% (inactive),98.9% (inactive),57% (inactive),,73.9% (inactive),58.1% (inactive),66.1% (inactive),99% (inactive)
